High-throughput results: PubChem BioAssay, National Center for Advancing Translational Sciences (NCATS)
This is a sample that favours compounds with a hit; in the whole collection about 7.4% have one here.
ELG1 genotoxic: qHTS screen for small molecules that induce genotoxicity in human embryonic kidney (HEK293T) cells expressing luciferase-tagged ELG1; AID 504466, 2011; 330,000 tested, 1.3% active; Potency, µM (doses to about 46 µM), for inactives: at the highest dose activity change, positive = activation, hits mostly activators; HEK293T ELG1-luciferase reporter, luminescence, 16 h; further: % of control where 0% means no effect; nearly all actives have a fitted effect of over 60% in size
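DMSO vehicle served as control against compound-treated ELG1-luciferase HEK293T cells; exposure lasted 16 hr at 37 °C and 5% CO2, followed by ONE-Glo luminescence detection after 30 min.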
Rab9 prom act: qHTS Assay for Rab9 Promoter Activators | Huh7 Rab9 promoter-luciferase reporter, luminescence, 24 h | Potency, µM (top dose mostly 9.22 µM), inactives show top-dose activation, negative = inhibition, usual class: activators | 320,000 tested, 2.8% active | AID 485297, 2010; further: % of control where 0% means no effect; nearly all actives have a fitted effect of over 60% in size
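Luciferase signal after 10 min detection reagent at ambient indicates Rab9 promoter upregulation; stably transfected Huh7 cells were treated 24 h with compound in DMSO at 37 °C, 5% CO2.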
NPC1 prom act: qHTS Assay for NPC1 Promoter Activators; 320,000 tested, 2.4% active; Potency, µM (titrated, usually from 9.22 µM), inactives show at the highest dose activation, usual class: activators; AID 485313, 2010; Huh7 NPC1 promoter luciferase reporter, 24 h; further: % of control where 0% means no effect; nearly all actives have a fitted effect of over 60% in size
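Huh7 cells stably carrying NPC1 promoter–luciferase, plated in Opti-MEM with 10% FBS for 2 h, were exposed to compound in DMSO for 24 h at 37 °C; luciferase reagent was added for 10 min and luminescence read.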
FLuc modulator: qHTS profiling assay for firefly luciferase inhibitor/activator using purifed enzyme and Km concentrations of substrates (counterscreen for miR-21 project); Luciferin 4-monooxygenase (Photinus pyralis), P08659; purified FLuc, Km substrates, luminescence inhibition; Potency, µM (doses to about 57.5 µM), for the others: at the highest dose activity change, negative = inhibition, hits mostly inhibitors; 360,000 tested, 6.9% active;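 further: plate controls were vehicle for no effect and reference inhibitor for full effect; nearly all actives have a fitted effect of over 55% in size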
Target sequence (P08659 whole entry, looked up): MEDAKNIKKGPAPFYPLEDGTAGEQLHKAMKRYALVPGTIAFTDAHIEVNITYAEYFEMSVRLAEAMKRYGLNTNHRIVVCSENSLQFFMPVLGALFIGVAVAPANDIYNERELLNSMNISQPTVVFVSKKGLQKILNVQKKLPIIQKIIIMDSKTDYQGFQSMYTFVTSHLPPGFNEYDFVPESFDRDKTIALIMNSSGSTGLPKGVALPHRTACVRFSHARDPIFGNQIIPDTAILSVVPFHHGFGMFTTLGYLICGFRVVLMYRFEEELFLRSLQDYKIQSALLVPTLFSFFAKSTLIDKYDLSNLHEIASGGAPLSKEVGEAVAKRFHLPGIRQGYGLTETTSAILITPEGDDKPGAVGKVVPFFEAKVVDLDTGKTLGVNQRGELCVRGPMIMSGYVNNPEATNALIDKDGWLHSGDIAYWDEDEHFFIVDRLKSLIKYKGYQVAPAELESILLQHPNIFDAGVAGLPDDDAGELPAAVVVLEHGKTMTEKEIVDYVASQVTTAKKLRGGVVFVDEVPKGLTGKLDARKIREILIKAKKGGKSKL
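Purified P. pyralis luciferase (10nM final) with 10uM D-luciferin and 10uM ATP (Km levels) in 50mM Tris acetate pH 7.5, 10mM Mg acetate, 0.01% Tween-20, 0.05% BSA; qHTS 6-point titration, ~60 µM downward; luminescence read.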
SMN2 splice up: qHTS Assay for Enhancers of SMN2 Splice Variant Expression. AID 1458, 2008. HEK293 SMN2-luciferase splicing reporter, luminescence, 30-36 h. 210,000 tested, 2.8% active. Potency, µM (doses to about 46.1 µM), for inactives: top-dose activity change, positive = activation, most hits filed as activators; further: % of control where 0% means no effect; nearly all actives have a fitted effect of over 55% in size
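qHTS luciferase splicing reporter: luminescence rises when SMN2 exon 7 is included in transfected HEK293 cells. Compound exposure lasted 30-36 h at 37C, with 4.5 mM final sodium butyrate as control, followed by a ONE-Glo read.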
* hit, by the source's call; ? = inconclusive; . = no result given; [ ] = dose if it differs, or a comment. The call rests on the fitted dose curve; in most records, active means well fitted curve in the direction sought with a large enough effect; inconclusive means small, poorly fitted or top-dose-only effect, or another doubt; inactive means no such curve, though single readings can be large; an effect the other way counts as inactive or inconclusive. Potency means the concentration at half of the fitted maximal effect.

SMILES	ELG1 genotoxic	Rab9 prom act	NPC1 prom act	FLuc modulator	SMN2 splice up
COc1ccc(-n2nc(C(=O)NCC(=O)N3CCN(Cc4ccccc4)CC3)c3ccccc3c2=O)cc1OC	-4.8%	-1.5%	0.0%	?	.
Cc1ccc(NC(=S)N2CCN(Cc3ccccc3)CC2)cc1	34.3%	13.9%	-0.2%	12µM*	-58.2%
N=C1SCC(=O)N1/N=C/c1ccccc1	-19.8%	1.0%	-0.5%	5.36µM*	-33.1%
CC(=O)N1CCOc2cc(S(=O)(=O)NCc3ccccc3Cl)c(C)cc21	.	.	.	-10.4%	.
Cc1nn(C)cc1S(=O)(=O)Nc1ccc2c(c1)OCCO2	?	-1.1%	-3.9%	?	-22.6%
CC1CC(=O)N(CC(=O)Nc2ccc(F)cc2F)c2ccccc2S1 (stereo not drawn)	.	.	.	-7.6%	-11.9%
CC1=CCC(C(=O)O)C(C(=O)Nc2ccc(-c3nc4ccc(C)cc4s3)cc2)C1 (stereo not drawn)	5.17µM*	22.5%	?	3.38µM*	.
Cc1ccc(N=Nc2c(N)nn3c(N)c(C#N)c(C)nc23)cc1	-3.5%	-23.1%	-8.3%	-1.5%	.
CCC(=O)N1CCc2cc(Br)cc(S(=O)(=O)CCC(=O)N(CC)Cc3ccccc3)c21	.	.	.	1.0%	-7.8%
C#CCSc1nncn1C(=O)/C=C/c1ccccc1	1.3%	0.5%	-3.7%	19µM*	-5.6%
COc1ccc(OC)c(CCNC(=O)CCn2c(=O)c3cccn3c3cccnc32)c1	.	.	.	-2.0%	.
COc1cccc(N=c2oc3ccccc3cc2-c2nc3ccccc3[nH]2)c1	?	1.58µM*	3.16µM*	9.53µM*	15.8µM*
CC(=O)Oc1ccc(Oc2ccc(-c3noc(C)n3)cc2)cc1	23.1µM*	?	11.3%	?	?
Cc1ccc(C(=O)NCC(=O)OCC(=O)c2cc(C)n(Cc3ccco3)c2C)cc1	6.0%	-2.6%	-1.3%	23.9µM*	.
C=CCNC(=S)N/N=C/c1ccc(-c2cc(Cl)ccc2Cl)o1	12.5%	-1.6%	-1.6%	2.0%	.
Cc1ccc(C(=O)Nc2ccc(C(=O)N/N=C/c3ccccn3)cc2)cc1	-29.0%	?	27.3%	15.1µM*	.
CN(c1cccc(NC(=O)CN2C(=O)c3ccccc3S2(=O)=O)c1)S(C)(=O)=O	0.9%	-1.0%	12.8%	26.9µM*	23.1%
O=C(c1ccc2c(c1)OCO2)n1nnc2ccccc21	-1.1%	1.0%	-3.2%	6.75µM*	-8.4%
COc1cc(/C=N/Nc2nncn2/N=C/c2ccc(O)c(OC)c2)ccc1O	-7.0%	?	?	0.379µM*	25.1µM*
CN(C)c1ccc(NC(=O)c2cnsn2)cc1	?	?	?	3.01µM*	.
Cc1nn(CC(=O)NCc2cccc(Br)c2)c(=O)c2c1sc1ccccc12	.	.	.	2.8%	.
Clc1ccc(-c2cn3cccnc3n2)cc1Cl	?	?	?	16.9µM*	?
CCOc1ccc(NC(=O)Cn2sc3nc(C)cc(C)c3c2=O)cc1	-0.6%	-1.9%	-2.2%	?	.
CC(C)=CC(=O)OCc1cc([N+](=O)[O-])cc2c1OCOC2	?	?	10.2%	23.9µM*	?
c1ccc(-n2ncc3c(NCC4CCCO4)ncnc32)cc1 (stereo not drawn)	2.3%	3.55µM*	2µM*	16.9µM*	-0.9%
SMILES	ELG1 genotoxic	Rab9 prom act	NPC1 prom act	FLuc modulator	SMN2 splice up
CCCc1ccc(C(=O)NC(=O)c2ccccc2O)cc1	5.7%	?	?	0.601µM*	.
COc1ccccc1CNC(=O)c1csc(Cc2ccc(Cl)cc2)n1	-3.5%	0.4%	-4.5%	-0.2%	4.5%
O=C(OCC(=O)c1c[nH]c2ccccc12)C1=COCCO1	?	3.55µM*	?	15.1µM*	?
CC1SCC(=NOCc2ccccc2)CS1 (stereo not drawn)	?	?	?	19µM*	.
N#C/C(=C\c1cccs1)c1nc2ccccc2[nH]1	?	?	?	6.75µM*	7.94µM*
CC(=O)N1CCC(=NNc2nc3ccccc3[nH]2)CC1	3.4%	-6.3%	0.6%	?	?
CCc1nnc(NC(=O)CC(=O)Nc2ccccc2C(=O)O)s1	1.2%	?	17.5%	15.1µM*	-10.9%
COC(=O)c1sc2nc(-c3ccco3)ccc2c1N	?	1.12µM*	1.41µM*	0.379µM*	6.31µM*
COc1cccc(CNC(=O)c2ccc3c(c2)N(C)C(=O)C2CCCCN32)c1 (stereo not drawn)	.	.	.	-7.6%	.
COC(=O)Cc1c(C)c2cc3c(c(C)c2oc1=O)OCN(CCc1ccc(F)cc1)C3	.	.	.	0.2%	-18.3%
CCCc1sc(N/N=C/c2ccccn2)nc1-c1ccc(F)cc1	?	-31.7%	-36.1%	-15.9%	-73.7%
COc1ccc(Nc2cc3n(c(=O)n2)CCc2cc(OC)c(OC)cc2-3)cc1	14.5%	0.4%	1.8%	?	.
CCCCCn1nc(C)c(/C=N/NC(=O)c2ccoc2C)c1C	?	?	?	21.3µM*	20µM*
O=C(CCNS(=O)(=O)c1ccc2c(c1)CCN2C(=O)C1CC1)N1CCN(c2ccc(F)cc2)CC1	.	.	.	-8.3%	.
Cc1ccnc(NC(=O)Nc2ccc(F)cc2)c1	?	0.562µM*	1.41µM*	1.9µM*	12.6µM*
c1csc(-c2cnc3ccccc3n2)c1	?	?	3.98µM*	10.7µM*	?
Cc1cc(C)cc(-n2ccnc2SCC(=O)Nc2nc3ccc(C)cc3s2)c1	.	.	.	-1.1%	.
O=C(Nc1ccc(N2CCN(C(=O)c3ccco3)CC2)cc1)c1ccccc1Br	-17.3%	1.2%	7.0%	0.6%	.
COc1cccc(CNC(=O)C(CC(C)C)NS(=O)(=O)c2ccc3c(c2)oc(=O)n3C)c1 (stereo not drawn)	.	.	.	-4.0%	11.0%
CC(C)(C)C(=O)O/N=C(\N)c1ccc(-c2csnn2)cc1	?	4.47µM*	2.82µM*	7.57µM*	.
O=C1Nc2ccccc2C1=Nc1cccc2ncccc12	.	.	.	.	-2.4%[9.22 µM]
COc1ccc(NC(=O)Cn2c(=O)oc3cc(S(=O)(=O)N4CCCCC4C)ccc32)cc1 (stereo not drawn)	.	.	.	-17.0%	.
COc1ccc(Br)c(C(=O)Nc2nc3ccccc3[nH]2)c1	24.0%	?	?	-12.4%	.
O=C(NCc1ccc(Cl)cc1)c1cccc(NC(=O)c2ccccc2)c1	-11.9%	-1.3%	-4.3%	-16.2%	-47.4%
O=C(O)CCCN1C(=O)/C(=C\c2ccco2)SC1=S	-3.8%	-21.6%	-4.9%	?	.
CCOc1cccc2sc(NN)nc12	6.9%	-2.8%	-1.9%	?	-18.3%
COc1ccc(OC)c(NC(=O)c2cc3c(s2)-c2ccccc2SC3)c1	.	.	.	-13.7%	-11.5%
NNC(=O)c1ccc(COc2ccc3ccccc3c2)cc1	1.0%	18.0%	?	6.01µM*	.
